Bioassay records (PubChem)
Shown are actives, neighbours in structure and some others; about 1.3% of the full set was active somewhere.
PrPC surface inh: cell surface PrPC inhibition, primary TR-FRET screen | TR-FRET read-out | hit rate 0.43% among 370,000 | inhibition, % at 13.8 µM; in the data active = inhibition above about 24%
CCHF vOTU inh: CCHFV vOTU protease inhibition | inhibition, % at 11.5 µM | hit rate 0.55% among 370,000 | Pep-AMC fluorescence; in the data active = inhibition above about 30%
PrP 5UTR inh: suppresses PrP 5' UTR mRNA reporter expression | cell-based PrP 5' UTR mRNA reporter, plate reader | inhibition, % (test concentration not listed) | hit rate 0.35% among 340,000; in the data active = inhibition above about 52%
3CLpro inhibitor: SARS-CoV 3CLpro protease inhibition; AID 1706; P0C6X7; hit rate 0.14% among 290,000; inhibition, % at 6 µM; recombinant SARS-CoV 3CLpro, quenched FRET peptide cleavage; in the data active = inhibition above about 12%
PrP 5UTR single: prion 5' UTR mRNA inhibition, cherry-pick retest; shares compounds with PrP 5UTR inh; cell-based prion protein 5' UTR reporter, plate reader; inhibition, % at 2.5 µM; hit rate 48% among 1,100; in the data active = inhibition above about 54%; inconclusive = no clear call, values can overlap the other calls
A number is an active result; 0 = inactive; ? = inconclusive; - = no result given.

SMILES | PrPC surface inh | CCHF vOTU inh | PrP 5UTR inh | 3CLpro inhibitor | PrP 5UTR single
CC(C)C(=O)Nc1cccc(NC(=O)c2cccc([N+](=O)[O-])c2)c1 | 0 | 0 | 0 | 0 | -
Cc1cccc(C)c1OCC(=O)Nc1ccc(NC(=O)c2ccco2)cc1 | 0 | 0 | 0 | 0 | -
CC(=O)OC1CC(OC2C(O)CC(OC3C(O)CC(OC4CCC5(C)C(CCC6C5CCC5(C)C(C7=CC(=O)OC7)CCC65O)C4)OC3C)OC2C)OC(C)C1OC1OC(CO)C(O)C(O)C1O (stereo unspecified) | 0 | 0 | 96.2 | - | 89.5
O=C(OCCNC(=O)c1cc2ccccc2oc1=O)c1cccnc1 | 0 | 0 | 65.8 | 0 | 0
Cc1cccc(CN2CCC(n3nccc3NC(=O)CCCc3ccccc3)CC2)c1 | 0 | 0 | - | - | -
CCN(C[C@H]1N[C@@](Cc2ccccc2)(C(=O)OC)[C@H]2C(=O)N(Cc3ccccc3)C(=O)[C@@H]12)S(=O)(=O)c1ccc(OC)cc1 | 0 | 0 | 0 | - | -
COc1cc(/C=C/CN2CCN(Cc3ccc(C)o3)C(CCO)C2)ccc1O (stereo unspecified) | 0 | 0 | 55 | 0 | ?
O=C(c1ccc(Br)cc1)c1cc([N+](=O)[O-])ccc1N1CCCCC1 | 0 | 0 | 58 | 0 | 94
COc1ccc(C(=O)O/N=C(\N)c2ccccn2)cc1 | 0 | 0 | 88.1 | 0 | 93.5
CNC(=O)c1sc(-c2cccs2)nc1C | 0 | 0 | 0 | 0 | -
Cc1ccccc1C(=O)NNC(=O)C12CC3CC(CC(C3)C1)C2 | 0 | 0 | 87.8 | 0 | 0
CCn1c(C)nc2cc(-c3nc4n(n3)Cc3ccccc3-4)ccc21 | - | - | 94.2 | 0 | 95.6
C[C@@H]1O[C@@H](O[C@H]2C[C@@H](O)[C@]3(CO)[C@H]4[C@H](O)C[C@]5(C)[C@@H](C6COC(=O)C6)CC[C@]5(O)[C@@H]4CC[C@]3(O)C2)[C@H](O)[C@H](O)[C@H]1O (stereo partly specified) | 0 | 0 | 58.7 | 0 | 70.3
COC(=O)c1ccccc1C(=O)N1CCCC(C(=O)c2ccc(OC)c(OC)c2)C1 (stereo unspecified) | 0 | 0 | 0 | 0 | -
O=C(c1oc(=O)c2ccccc2c1-c1ccccc1)N1CCN(C2CCCCC2)CC1 | 0 | 0 | 0 | 0 | -
CC(C)(S)[C@@H](N)C(=O)O | 0 | 0 | 64.1 | 0 | 0
NC(=O)c1cc([N+](=O)[O-])ccc1NCc1ccc(N)cc1 | 0 | 0 | 74 | - | 75
CC(=O)OC(C)(C)/C=C/C(=O)[C@](C)(O)[C@H]1[C@H](O)C[C@@]2(C)[C@@H]3CC=C4[C@H](C[C@H](O)C(=O)C4(C)C)[C@]3(C)C(=O)C[C@]12C | - | - | 79.2 | 0 | 88.1
CC(O)C1C=CC=CC(=O)OC2CC3OC4C5OC5(C)CCC4(COC(=O)C4OC4(C)C(O)CO1)C2(C)C31CO1 (stereo unspecified) | 90 | 0 | 83 | - | 82
CCCC(=O)NC(=S)Nc1c(C)cc(Br)cc1C | 0 | 0 | 0 | 0 | -
CC(=O)OCC(=O)Nc1ccccc1C | 0 | 0 | 76 | 0 | 0
Cc1ccc2nc(NC(=S)NC(=O)c3ccco3)sc2c1 | 0 | 0 | 0 | 0 | -
COCCn1c(C)cc(C(=O)CSc2nnc(C)s2)c1C | 0 | 0 | 57 | 0 | 72
CCN1C(=O)[C@H]2[C@H]3CN=C(SC)N3[C@@](CC)(C(=O)OC)[C@H]2C1=O | 0 | 0 | 66 | - | 0
O=C(OCc1nc2ccccc2s1)c1ccccc1O | 0 | 0 | 0 | 0 | -
SMILES | PrPC surface inh | CCHF vOTU inh | PrP 5UTR inh | 3CLpro inhibitor | PrP 5UTR single
O=C1c2ccccc2C(=O)C1c1nccc2ccccc12 | 0 | 0 | 0 | 0 | -
Cc1ccc(-c2n[nH]c(=S)n2/N=C/c2ccc(C)s2)cc1 | 0 | 0 | 66.1 | 0 | 0
O=C(Nc1nc(-c2ccccc2)cs1)Nc1ccc(F)cc1F | 0 | 0 | 0 | 0 | -
COc1ccc(-n2c(Cc3cc(=O)[nH]c(=O)[nH]3)nnc2SCC(=O)NC2CCCC2)cc1 | 0 | 0 | 61 | 0 | 0
Cc1ccc(-n2c(C)cc(C(=O)COc3cccnc3[N+](=O)[O-])c2C)cc1 | 0 | 0 | 0 | 0 | -
COC(=O)C(O)(c1cn(C)c2ccccc12)C(F)(F)F (stereo unspecified) | 0 | 0 | 0 | 0 | -
NCCNCCNCCN | 0 | 0 | 89 | 0 | 0
COc1cc(-c2noc(C)c2/C=C/c2ccc(OC(C)=O)cc2)cc(OC)c1OC | 0 | 0 | 64 | 0 | 85
CN(C)C(=O)c1cc(C(=O)c2ccccc2)c[nH]1 | 0 | 0 | 0 | 0 | -
O=C(/C=C/c1ccccc1[N+](=O)[O-])OCC(=O)c1ccccc1 | 0 | 0 | 0 | 0 | -
COC1C(C)OC(OC2CC(C)(O)Cc3cc4c(c(O)c32)C(=O)c2c(O)cc3c(c2C4=O)OC2OC3(C)C(O)C(N(C)C)C2O)C(OC)C1(C)OC (stereo unspecified) | 0 | 0 | 89.7 | - | 80.8
Cc1ccc(C(=O)N2C3C=CC(C3)C2(C(F)(F)F)C(F)(F)F)cc1 (stereo unspecified) | 0 | 0 | 86 | 0 | 0
O=C(O)c1cccc2c1-c1ccc([N+](=O)[O-])cc1C2=O | 0 | 0 | 0 | - | -
O=C(NCc1ccc2c(c1)OCO2)C1CCCN(S(=O)(=O)c2cccc3cccnc23)C1 (stereo unspecified) | 0 | 0 | 77.7 | 0 | ?
c1ccc(C(Nc2cccnc2)c2ccccc2)cc1 | 0 | 0 | 71.2 | - | 0
O=C(Nc1nnc(-c2ccccc2)o1)NC1CCCCC1 | 0 | 0 | 77.7 | 0 | 0
CC1(C)CC(=O)C=C(Nc2ccc(O)cc2)C1 | 0 | 0 | - | - | -
CC(=O)Oc1ccc(-c2csnn2)cc1 | 0 | 0 | 0 | 0 | -
c1ccc(-c2noc(-c3ccc4ccccc4c3)n2)nc1 | - | - | 89.0 | 0 | 86.7
COc1ccccc1OCCC(=O)OCC(=O)NCc1ccc(F)cc1 | 0 | 0 | 87.6 | - | 0
COc1ccc(C(=O)CC(=O)c2ccc(C(C)(C)C)cc2)cc1 | 0 | 0 | 57 | - | 0
Cc1ccc(OCC(=O)Oc2ccc(C(C)C)cc2)cc1 | 0 | 0 | 0 | 0 | -
CC(=O)OC(C)(C)/C=C/C(=O)C(C)(O)C1C(O)CC2(C)C3CC=C4C(CC(O)C(=O)C4(C)C)C3(C)C(=O)CC12C (stereo unspecified) | 33.6 | 0 | 80.5 | - | 90.4
c1ccc(NNC2=NCCCCC2)cc1 | 0 | 0 | - | 0 | -
O=C(NC1CCCCC1)c1n[nH]c2c1CCCCC2 | 0 | 0 | 79 | - | 59
SMILES | PrPC surface inh | CCHF vOTU inh | PrP 5UTR inh | 3CLpro inhibitor | PrP 5UTR single
COc1ccc(/C=N/NC(=O)c2nn(-c3ccc(C)c(C)c3)c(=O)c3ccccc23)cc1 | 0 | 0 | 0 | 0 | -
C[C@]12CCC(=O)C[C@@H]1CC[C@@H]1[C@@H]2CC[C@]2(C)C=CC[C@@H]12 | 0 | 0 | 66 | 0 | 0
CC(=O)Nc1cccc(C(=O)O)n1 | 0 | 0 | 87.8 | 0 | 0
C[C@@H]1COC(=O)[C@@H](Cc2ccc(F)cc2)C/C=C\C[C@H](CC(=O)N(CCO)Cc2ccccc2)C(=O)N1 | 0 | 0 | 85.2 | - | 0
Cc1cc2ccccc2n1CCNC(=O)c1ccccc1 | 0 | 0 | 0 | 0 | -
COc1ccccc1C(=O)O/N=C(\N)c1ccccn1 | 0 | 0 | 0 | 0 | -
O=C1c2ccccc2C(=O)C1c1ccnc2ccccc12 | 0 | 0 | 57.7 | 0 | 0
O=c1[nH]c(=O)n(CCCc2ccccc2)cc1-c1ccccc1 | 0 | 0 | 63 | - | 0
